Hits are enriched below; roughly 4.1% of the tested compounds scored in any of these assays.
DAX1 inh-1 – inhibits human nuclear receptor DAX1 | P51843 | HEK293 Gal4-DAX1 luciferase reporter, luminescence | inhibition, % at 6.75 µM | 0.99% of 340,000 active;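 active = inhibition above the mean over all tested compounds plus 3 SD, cut at about 4.2% in these data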;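 note: 0% = DAX1-transfected cells with DMSO and 100% = empty-vector control cells with DMSO; inhibition shows as a rise in luminescence from relieved DAX1 repression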
Target sequence (P51843 207-470 limits assumed): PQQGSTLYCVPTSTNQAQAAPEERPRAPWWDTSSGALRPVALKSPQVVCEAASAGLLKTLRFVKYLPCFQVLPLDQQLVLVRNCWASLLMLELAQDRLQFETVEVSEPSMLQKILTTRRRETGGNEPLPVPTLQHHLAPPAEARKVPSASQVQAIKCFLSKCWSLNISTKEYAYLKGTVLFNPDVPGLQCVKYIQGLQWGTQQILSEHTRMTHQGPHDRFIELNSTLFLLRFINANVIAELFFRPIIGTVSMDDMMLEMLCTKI
hcDAF12 agonist – H. contortus DAF-12 activation, primary screen; HEK293 hcDAF-12 lit1-tk-luc reporter, luminescence; 0% DMSO, 100% Δ7-dafachronic acid; activation, % at 6.8 µM; 1.4% of 370,000 active; AID 652067;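 active = activation above the mean of all tested compounds plus 3 SD, cut at about 5.5% in these data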;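 note: 100% = response to 3 µM Δ7-dafachronic acid high control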
DAX1 inh-2 – inhibitors of DAX1 repression of SF-1 activated StAR promoter | 1.1% of 370,000 active | AID 652010 | HEK293T StAR-luciferase reporter, SF-1/DAX-1 repression relief | inhibition, % at 6.8 µM;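 active = inhibition above the mean over all tested compounds plus 3 SD, cut at about 3.6% in these data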;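 note: 0% = DAX-1 cells with DMSO and 100% = cells lacking DAX-1 with DMSO; higher inhibition means more luminescence from relief of DAX-1 repression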
hgDAF-12 ag – agonists of H. glycines DAF-12 nuclear receptor. AID 687014. HEK293 GAL4-hgDAF12 UAS-luciferase reporter, agonist luminescence; normalized to butyrate control. activation, % at 6.8 µM. 1.8% of 370,000 active;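 active = activation above a cutoff set at the mean of all screened compounds plus 3 SD, cut at about 10% in these data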;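 note: 0% = DMSO wells and 100% = sodium butyrate wells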
ssDAF-12 act – activators of S. stercoralis DAF-12 nuclear receptor; HEK293 ssDAF-12/GRIP1 lit1-tk-luc reporter, luminescence; % of 3 µM dafachronic acid response; activation, % at 6.8 µM; 1% of 370,000 active; AID 652126;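 active = activation above the mean over all tested compounds plus 3 SD, cut at about 0.9% in these data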;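 note: 0% = DMSO-only wells and 100% = 3 µM delta7-dafachronic acid wells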
LXR ag – counter-screen for hcDAF-12 agonists: agonists of human LXR-beta; shares compounds with hcDAF12 agonist; HEK293 Gal4-LXR tk-luc reporter, luminescence, 24 h; normalized: DMSO 0%, positive control 100%; activation, % at 6.8 µM; AID 743027; 3,400 tested, under 10 active;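 active = mean percent activation of the reporter above a cutoff set as the average over tested compounds plus their standard deviation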
Target sequence (P55055 whole entry, looked up, the tested form may be a part): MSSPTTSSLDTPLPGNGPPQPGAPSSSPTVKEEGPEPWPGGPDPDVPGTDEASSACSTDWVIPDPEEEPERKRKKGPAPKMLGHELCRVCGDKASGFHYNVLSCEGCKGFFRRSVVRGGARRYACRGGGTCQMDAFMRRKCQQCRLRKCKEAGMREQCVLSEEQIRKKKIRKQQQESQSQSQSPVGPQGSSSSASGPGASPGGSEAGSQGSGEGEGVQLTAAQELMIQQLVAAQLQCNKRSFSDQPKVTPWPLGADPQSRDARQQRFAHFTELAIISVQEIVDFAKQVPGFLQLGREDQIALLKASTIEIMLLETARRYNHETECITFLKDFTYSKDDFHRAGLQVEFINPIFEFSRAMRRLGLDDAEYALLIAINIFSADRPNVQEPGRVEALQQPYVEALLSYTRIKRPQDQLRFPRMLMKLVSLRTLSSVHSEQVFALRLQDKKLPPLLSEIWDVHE
hcDAF12 ag – hcDAF-12 agonism, confirmation assay | shares compounds with hcDAF12 agonist | HEK293 hcDAF-12 lit1-tk-luc reporter, luminescence; % of Δ7-dafachronic acid response | activation, % at 6.8 µM | 61% of 3,400 active;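 active = mean activation across triplicate tests above the threshold derived from the earlier primary screen, cut at about 5.5% in these data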;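 note: 0% = DMSO only wells and 100% = 3 µM Δ7-dafachronic acid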
hgDAF12 ag – hgDAF-12 agonism, confirmation assay. activation, % at 6.8 µM. AID 743050. shares compounds with hgDAF-12 ag. HEK293 GAL4-hgDAF12 luciferase reporter, agonist mode; percent of butyrate response. 80% of 3,300 active;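 active = mean activation over triplicate wells above the hit cutoff derived from the earlier primary screen, cut at about 11% in these data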;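 note: 0% = DMSO low control and 100% = 2 mM sodium butyrate high control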
LXR ag 2 – counter-screen for DAF-12 agonists: agonists of human LXR-beta; activation, % at 6.8 µM; 3,300 tested, under 10 active; HEK293 Gal4-LXR luciferase reporter, 24 h; shares compounds with hgDAF-12 ag;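 active = mean activation of the triplicate above a set limit carried over from the primary screen, none filed active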
Starred values were filed as active, the others as inactive.

`COc1ccc(/C=C2\SC(=O)N(CCC(=O)N(C)C3CCS(=O)(=O)C3)C2=O)cc1` (configuration not stated) gave DAX1 inh-1 0.4, hcDAF12 agonist -0.7, DAX1 inh-2 0.2, hgDAF-12 ag -0.8 and ssDAF-12 act -0.7.
Cc1nc(N)sc1N=Nc1ccc(Br)cc1 was read as DAX1 inh-1 5.4*, hcDAF12 agonist 8.6*, DAX1 inh-2 3.9*, hgDAF-12 ag 16.6*, ssDAF-12 act 1.5*, LXR ag 1.0, hcDAF12 ag 4.2, hgDAF12 ag 20.9* and LXR ag 2 0.9.
`Oc1nc(Nc2ccc(F)cc2)sc1/C=C1\C=Nc2ccccc21` gave DAX1 inh-1 -0.3, hcDAF12 agonist 1.0, DAX1 inh-2 -0.9, hgDAF-12 ag -1.6 and ssDAF-12 act -0.5.
For Cc1ccc(C(=O)Nc2ccc3c(c2)OCCO3)o1 the results were DAX1 inh-1 0.8, hcDAF12 agonist 9.2*, DAX1 inh-2 3.3, hgDAF-12 ag 13.3*, ssDAF-12 act 0.4, LXR ag 1.3, hcDAF12 ag 4.7, hgDAF12 ag 14.4* and LXR ag 2 0.7.
`O=C(Nc1ccc2c(c1)CCC2)C1CCN(c2c3c(nc4ncnn24)CCC3)CC1` gave DAX1 inh-1 -3.1, hcDAF12 agonist -5.1, DAX1 inh-2 -3.4, hgDAF-12 ag -6.3 and ssDAF-12 act -3.1.
Screening CN(C)c1ccc(C2NC(=O)c3ccccc3N2)cc1 (configuration not stated) returned DAX1 inh-1 1.9, hcDAF12 agonist 8.1*, DAX1 inh-2 2.0, hgDAF-12 ag 14.4*, ssDAF-12 act 0.7, LXR ag 1.6, hcDAF12 ag 8.3*, hgDAF12 ag 20.4* and LXR ag 2 1.1.
For O=C1C=C(Nc2ccccc2)C(=O)c2ccccc21 the results were DAX1 inh-1 -1.4, hcDAF12 agonist 7.6*, DAX1 inh-2 0.1, hgDAF-12 ag 8.4, ssDAF-12 act 0.1, LXR ag 1.5 and hcDAF12 ag 7.0*.
Screening O=C(NC1=NCCS1)c1ccc(Cl)c(Cl)c1 returned DAX1 inh-1 5.4*, hcDAF12 agonist 9.2*, DAX1 inh-2 3.2, hgDAF-12 ag 20.5*, ssDAF-12 act 0.6, LXR ag 1.4, hcDAF12 ag 7.5*, hgDAF12 ag 18.2* and LXR ag 2 1.1.
Cc1ccccc1-c1cc(-c2ccccc2O)n[nH]1 was read as DAX1 inh-1 5.6*, hcDAF12 agonist 10.7*, DAX1 inh-2 3.5, hgDAF-12 ag 16.1*, ssDAF-12 act 1.4*, LXR ag 0.9, hcDAF12 ag 8.1*, hgDAF12 ag 18.3* and LXR ag 2 0.8.
Cc1ccc(NC(=O)c2cc3ccccc3oc2=N)cc1 was read as DAX1 inh-1 2.4, hcDAF12 agonist 10.9*, DAX1 inh-2 3.7*, hgDAF-12 ag 14.2*, ssDAF-12 act 0.9*, LXR ag 1.1, hcDAF12 ag 16.6*, hgDAF12 ag 6.7 and LXR ag 2 0.6.
For O=C(COC(=O)c1ccc(O)cc1O)Nc1ncc(Cl)cc1Cl the results were DAX1 inh-1 -0.4, hcDAF12 agonist -0.7, DAX1 inh-2 0.1, hgDAF-12 ag 2.5 and ssDAF-12 act -1.0.
Screening O=C(CCc1c[nH]c2ccccc12)Nc1ccc(Nc2cccnc2)c(Br)c1 returned hcDAF12 agonist 1.4, DAX1 inh-2 -0.3, hgDAF-12 ag 5.6 and ssDAF-12 act -0.9.
`CCCC(=O)N1CCC[C@]2(CC[C@@H](CCC(=O)OCC)O2)C1` gave hcDAF12 agonist 0.2, DAX1 inh-2 0.4, hgDAF-12 ag 9.8 and ssDAF-12 act -0.5.
Cc1cc(C(=O)Cn2nnc3ccccc3c2=O)c(C)n1Cc1cccs1 was read as DAX1 inh-1 1.6, hcDAF12 agonist 8.4*, DAX1 inh-2 3.4, hgDAF-12 ag 8.4, ssDAF-12 act 0.9*, LXR ag 1.5 and hcDAF12 ag 11.9*.
Screening Cc1cc(N/N=C/c2c[nH]c3ccccc23)c2ccccc2n1 returned DAX1 inh-1 0.0, hcDAF12 agonist 4.5, DAX1 inh-2 -1.0, hgDAF-12 ag 2.6 and ssDAF-12 act -0.2.
COc1ccc(CN(C)C(=O)c2ccc(NS(=O)(=O)c3ccc(C)c([N+](=O)[O-])c3)cc2)c(OC)c1OC was read as DAX1 inh-1 -1.3, hcDAF12 agonist -2.6, DAX1 inh-2 -2.7, hgDAF-12 ag -2.3 and ssDAF-12 act -1.5.
Clc1ccc(-c2nsc(N3CCOCC3)n2)c(Cl)c1 was read as DAX1 inh-1 1.3, hcDAF12 agonist 8.6*, DAX1 inh-2 1.8, hgDAF-12 ag 16.1*, ssDAF-12 act 0.7, LXR ag 1.0, hcDAF12 ag 2.6, hgDAF12 ag 15.9* and LXR ag 2 0.7.
Cc1cc2c(c(=O)o1)[C@@]1(C(=O)N(C)c3ccccc31)C1=C(CC(C)(C)OC1=O)O2 was read as hcDAF12 agonist -0.3, DAX1 inh-2 1.6, hgDAF-12 ag -0.6 and ssDAF-12 act -0.7.
Brc1cccc(-c2n[nH]c(-c3ccccc3)n2)c1 was read as DAX1 inh-1 1.8, hcDAF12 agonist 11.7*, DAX1 inh-2 3.4, hgDAF-12 ag 14.2*, ssDAF-12 act 1.8*, LXR ag 1.4, hcDAF12 ag 9.6*, hgDAF12 ag 21.4* and LXR ag 2 0.8.
For CC1CC(c2ccccc2)n2nc(NC(=O)c3ccco3)nc2N1 (configuration not stated) the results were DAX1 inh-1 -0.3, hcDAF12 agonist -1.6, DAX1 inh-2 -0.1, hgDAF-12 ag 0.2 and ssDAF-12 act -1.1.
For Cc1csc2ncc(C(=O)NCCC(c3ccccc3)c3ccccc3)c(=O)n12 the results were DAX1 inh-1 -0.2, hcDAF12 agonist -1.5, DAX1 inh-2 0.1, hgDAF-12 ag -1.6 and ssDAF-12 act -1.4.
`COc1ccc(C(=O)O/N=C(\N)c2ccccc2)cc1` gave DAX1 inh-1 1.3, hcDAF12 agonist 8.7*, DAX1 inh-2 3.4, hgDAF-12 ag 14.4*, ssDAF-12 act 1.9*, LXR ag 1.8, hcDAF12 ag 6.7*, hgDAF12 ag 18.2* and LXR ag 2 1.0.
Screening COC(=O)[C@]12C[C@H](CC(=O)NCC34CC5CC(CC(C5)C3)C4)C(=O)N(CCc3ccc(OC)c(OC)c3)C1=C[C@H](COCc1ccccc1)O[C@@H]2C returned hcDAF12 agonist -3.6, DAX1 inh-2 -1.1, hgDAF-12 ag 1.1 and ssDAF-12 act -1.4.
